Read-out in assay [1]: solute carrier (SLCO1B1), SLCO1B1 (gene 10599)
Nature of the assay: LTEA_HepaRG_SLCO1B1: Life Technologies and Expression Analysis (LTEA) Assay for solute carrier (SLCO1B1) using HepaRG (AID 2283530; active means hit-call score of the fitted dose curve at least 0.9, where 1 is the maximum; inactive means score below 0.9). The conditions noted are these: mRNA level, 48 h; actives raise or lower the signal. The method in brief:
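Differentiated human HepaRG cells, plated 48 h, switched to serum-free induction medium and exposed in duplicate for 48 h to 8 half-log concentrations (top 100 uM) in 0.5% DMSO. SLCO1B1 mRNA by TaqMan qRT-PCR, normalized to ACTB/GAPDH/POLR2A.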

Read-out in assay [2]: sulfotransferase 2A1 (SULT2A1), SULT2A1 (gene 6822)
The experiment in a line: LTEA_HepaRG_SULT2A1: Life Technologies and Expression Analysis (LTEA) Assay for sulfotransferase 2A1 (SULT2A1) using HepaRG (AID 2283531; active means hit-call score of the fitted dose curve at least 0.9, where 1 is the maximum; inactive means score below 0.9). Conditions: mRNA level, 48 h; actives raise or lower the signal. In short, it runs like this: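 Differentiated human HepaRG cells in serum-free induction medium were exposed for 48 h to eight half-log concentrations (top 100 uM, 0.5% DMSO). SULT2A1 mRNA was measured by qRT-PCR, normalized to ACTB, GAPDH and POLR2A, and fitted bidirectionally against DMSO.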

Read-out in assay [3]: Transforming Growth Factor (TGFA), TGFA (gene 7039)
Nature of the assay: LTEA_HepaRG_TGFA: Life Technologies and Expression Analysis (LTEA) Assay for Transforming Growth Factor (TGFA) using HepaRG (AID 2283532; active means hit-call score of the fitted dose curve at least 0.9, where 1 is the maximum; inactive means score below 0.9). Conditions: mRNA level, 48 h; actives raise or lower the signal. The method in brief: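 Differentiated HepaRG cells exposed 48 hours in serum-free induction medium, 0.5% DMSO vehicle, 8-point half-log series from 100 uM, in duplicate. TGFA mRNA by TaqMan qRT-PCR, normalised to ACTB, GAPDH, POLR2A; bidirectional fit versus DMSO.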

Read-out in assay [4]: Transforming Growth Factor (TGFB1), TGFB1 (gene 7040)
Nature of the assay: LTEA_HepaRG_TGFB1: Life Technologies and Expression Analysis (LTEA) Assay for Transforming Growth Factor (TGFB1) Transporter using HepaRG (AID 2283533; active means hit-call score of the fitted dose curve at least 0.9, where 1 is the maximum; inactive means score below 0.9). The conditions noted are these: mRNA level, 48 h; actives raise or lower the signal. In short, it runs like this: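 Differentiated human HepaRG cells in serum-free induction medium were exposed in duplicate for 48 h to eight concentrations (top 100 uM, half-log steps, 0.5% DMSO). TGFB1 mRNA was quantified by qRT-PCR, normalized to ACTB, GAPDH, POLR2A, and fitted bidirectionally against DMSO.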

Read-out in another assay: TIMP1, TIMP1 (gene 7076)
The experiment in a line: LTEA_HepaRG_TIMP1: Life Technologies and Expression Analysis (LTEA) Assay for TIMP1 using HepaRG (AID 2283534; active means hit-call score of the fitted dose curve at least 0.9, where 1 is the maximum; inactive means score below 0.9;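 further: TaqMan qRT-PCR signal normalized to ACTB GAPDH and POLR2A housekeeping genes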). The conditions noted are these: mRNA level, 48 h; actives raise or lower the signal. In short, it runs like this:
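Differentiated human HepaRG cells in serum-free induction medium were exposed 48 h to chemicals (8 half-log concentrations, top 100 uM, 0.5% DMSO). TIMP1 mRNA was quantified by TaqMan qRT-PCR, normalized to ACTB/GAPDH/POLR2A; bidirectional fit versus DMSO.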

Read-out in assay [5]: Tumor necrosis factor receptor 1 (TNFRSF1A), TNFRSF1A (gene 7132)
Nature of the assay: LTEA_HepaRG_TNFRSF1A: Life Technologies and Expression Analysis (LTEA) Assay for Tumor necrosis factor receptor 1 (TNFRSF1A) using HepaRG (AID 2283535; active means hit-call score of the fitted dose curve at least 0.9, where 1 is the maximum; inactive means score below 0.9). The conditions noted are these: mRNA level, 48 h; actives raise or lower the signal. In short, it runs like this: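 Differentiated human HepaRG cells were exposed in duplicate for 48 h in serum-free induction medium to eight concentrations (top 100 uM, half-log steps, 0.5% DMSO). TNFRSF1A mRNA was quantified by qRT-PCR, normalized to ACTB, GAPDH and POLR2A, then fitted bidirectionally against DMSO.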

Read-out in assay [6]: Thyroid Hormone Responsive (THRSP), THRSP (gene 7069)
The experiment in a line: LTEA_HepaRG_THRSP: Life Technologies and Expression Analysis (LTEA) Assay for Thyroid Hormone Responsive (THRSP) using HepaRG (AID 2283536; active means hit-call score of the fitted dose curve at least 0.9, where 1 is the maximum; inactive means score below 0.9). Conditions: mRNA level, 48 h; actives raise or lower the signal. In short, it runs like this:
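Differentiated HepaRG cells treated 48 h in serum-free induction medium with 8 half-log concentrations up to 100 uM (0.5% DMSO), duplicates. THRSP mRNA by TaqMan qRT-PCR normalised to ACTB, GAPDH, POLR2A; bidirectional fit versus DMSO.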

Read-out in assay [7]: Cellular tumor antigen p53 (Homo sapiens) (UniProt P04637)
The experiment in a line: LTEA_HepaRG_TP53: Life Technologies and Expression Analysis (LTEA) Assay for Tumor Protein P53 (TP53) using HepaRG (AID 2283537; active means hit-call score of the fitted dose curve at least 0.9, where 1 is the maximum; inactive means score below 0.9). Conditions: mRNA level, 48 h; actives raise or lower the signal. The method in brief:
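Read-out is TP53 transcript level by microfluidic qRT-PCR, normalised to three housekeeping genes and fitted bidirectionally against DMSO. Human HepaRG cells received compounds for 48 h, highest concentration 100 uM.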

Read-out in assay [8]: UDP glucuronosyltransferase (UGT1A1), UGT1A1 (gene 54658)
Nature of the assay: LTEA_HepaRG_UGT1A1: Life Technologies and Expression Analysis (LTEA) Assay for UDP glucuronosyltransferase (UGT1A1) using HepaRG (AID 2283538; active means hit-call score of the fitted dose curve at least 0.9, where 1 is the maximum; inactive means score below 0.9). Conditions: mRNA level, 48 h; actives raise or lower the signal. In short, it runs like this:
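HepaRG cells, 0.5% DMSO vehicle, 48 h exposure in serum-free induction medium to 8-point half-log series topping at 100 uM, in duplicate. UGT1A1 mRNA by Fluidigm qRT-PCR, normalized to ACTB/GAPDH/POLR2A; bidirectional fit versus DMSO.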

Read-out in assay [9]: UDP glucuronosyltransferase (UGT1A6), UGT1A6 (gene 54578)
Nature of the assay: LTEA_HepaRG_UGT1A6: Life Technologies and Expression Analysis (LTEA) Assay for UDP glucuronosyltransferase (UGT1A6) using HepaRG (AID 2283539; active means hit-call score of the fitted dose curve at least 0.9, where 1 is the maximum; inactive means score below 0.9). Conditions: mRNA level, 48 h; actives raise or lower the signal. In short, it runs like this: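 Human HepaRG cells were dosed for 48 h in serum-free induction medium with 0.5% DMSO vehicle, eight-point half-log series from 100 uM, in duplicate. UGT1A6 mRNA was measured by qRT-PCR, normalized to ACTB, GAPDH, POLR2A, and fitted bidirectionally against DMSO.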

Read-out in assay [10]: X-box binding protein 1 (XBP1), XBP1 (gene 7494)
Nature of the assay: LTEA_HepaRG_XBP1: Life Technologies and Expression Analysis (LTEA) Assay for X-box binding protein 1 (XBP1) using HepaRG (AID 2283540; active means hit-call score of the fitted dose curve at least 0.9, where 1 is the maximum; inactive means score below 0.9). The conditions noted are these: mRNA level, 48 h; actives raise or lower the signal. The method in brief: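 Differentiated human HepaRG cells in serum-free induction medium were exposed in duplicate for 48 h to eight half-log concentrations up to 100 uM in 0.5% DMSO. XBP1 mRNA was quantified by qRT-PCR, normalised to ACTB, GAPDH and POLR2A, with bidirectional fitting against DMSO.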

A short description of assay [11]: LTEA_HepaRG_LDH_cytotoxicity: Cytotoxicity Assessment in the Life Technologies and Expression Analysis (LTEA) Assay (AID 2283563). The method in brief:
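Differentiated human HepaRG cells, plated 48 h beforehand, were switched to serum-free induction medium and exposed for 48 h to eight half-log concentrations (top 100 uM) in 0.5% DMSO. LDH was measured in spent medium; activity was fitted relative to DMSO vehicle.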

Assay [12] concerns the target Cellular tumor antigen p53 (Homo sapiens) (UniProt P04637). The experiment in a line: TOX21_p53_BLA_p2_ratio: Tox21 HCT-116 p53 Agonism Beta-lactamase Assay, Ratio, Phase 2 (AID 2283592). The method in brief: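 HCT116 cells carrying a p53-responsive beta-lactamase reporter were plated, incubated 5 h at 37C, then dosed with compounds in DMSO (217-fold dilution) for 16 h. CCF4-AM substrate was added for 2 h at room temperature; the 460/530 nm emission ratio gave gain-of-signal activity relative to DMSO.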

Assay [13] can be described thus: TOX21_p53_BLA_p3_viability: Viability Assessment in the Tox21 HCT-116 p53 Agonism Beta-lactamase Assay, Phase 3 (AID 2283593).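 Further: cells exposed to compound for 16 h before reading.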 The method in brief: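 HCT116 cells, 4000/well, dosed 5 h after plating by pin transfer (217-fold dilution from DMSO stock) and incubated 16 h at 37C, 5% CO2. Viability read as ATP luminescence with CellTiter-Glo after 30 min at room temperature.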

The target in assay [14] is Cellular tumor antigen p53 (Homo sapiens) (UniProt P04637). Nature of the assay: TOX21_p53_BLA_p3_ratio: Tox21 HCT-116 p53 Agonism Beta-lactamase Assay, Ratio, Phase 3 (AID 2283596). In short, it runs like this:
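HCT116 p53-bla cells (4000/well) given compound in DMSO (217-fold dilution) after 5 h, incubated 16 h at 37C. CCF4-AM substrate 2 h at room temperature; 460/530 nm emission ratio, gain fitted against DMSO.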

The nature of assay [15]: TOX21_p53_BLA_p4_viability: Viability Assessment in the Tox21 HCT-116 p53 Agonism Beta-lactamase Assay, Phase 4 (AID 2283597).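 Further: hits lower the luminescence signal meaning cytotoxicity.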 The method in brief: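 HCT116 p53-bla cells (4000/well) rested 5 h at 37C, then received compounds in DMSO (217-fold dilution) for 16 h at 37C, 5% CO2. CellTiter-Glo was added after the CCF4-AM read, and luminescence was read after 30 min at room temperature.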

Assay [16] concerns the target Cellular tumor antigen p53 (Homo sapiens) (UniProt P04637). The experiment in a line: TOX21_p53_BLA_p5_ratio: Tox21 HCT-116 p53 Agonism Beta-lactamase Assay, Ratio, Phase 5 (AID 2283599). The method in brief: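 HCT-116 p53-bla cells (4000/well) plated 5 h, dosed with compound (217-fold DMSO dilution) for 16 h at 37 C; CCF4-AM substrate 2 h at room temperature. Activity is the 460/530 nm emission ratio (405 nm excitation), fitted in gain-of-signal direction versus DMSO.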

Assay [17] can be described thus: TOX21_p53_BLA_p5_viability: Viability Assessment in the Tox21 HCT-116 p53 Agonism Beta-lactamase Assay, Phase 5 (AID 2283600). In short, it runs like this: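 Cells were plated at 4000/well, rested 5 h at 37C, then given compounds in DMSO (217-fold dilution) for 16 h at 37C, 5% CO2. Following the CCF4-AM beta-lactamase read, CellTiter-Glo was added and luminescence was read after 30 min at room temperature.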

Assay [18] concerns the target Cellular tumor antigen p53 (Homo sapiens) (UniProt P04637). Nature of the assay: TOX21_p53_BLA_p4_ratio: Tox21 HCT-116 p53 Agonism Beta-lactamase Assay, Ratio, Phase 4 (AID 2283601). The method in brief:
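HCT-116 p53 beta-lactamase reporter cells (4000/well) preincubated 5 h, then compound (217-fold dilution of DMSO stock) for 16 h at 37C. CCF4-AM substrate added 2 h at room temperature; 460/530 nm emission ratio fitted upward versus DMSO.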

A short description of assay [19]: ATG_XTT_Cytotoxicity: Cytotoxicity Assessment in the Attagene TRANS-FACTORIAL HepG2 Assay (AID 2283584). In short, it runs like this: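 HepG2 human liver cells, transiently transfected with multiple GAL4-UAS reporter units, were dosed and read at 24 h by XTT as cell number. Loss of signal was fitted relative to DMSO negative control baseline.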

The source of these data is PubChem BioAssay (EPA / NIEHS).

As usually defined, the AC50 is the concentration giving half of the maximal activity seen.

SMILES strings stand for the structures. Inconclusive results are not listed. Activity calls are given as the source filed them. How the source made its calls, unless noted: active means hit-call score of the fitted dose curve at least 0.9, where 1 is the maximum; inconclusive means response in the unintended direction; inactive means score below 0.9.

Cellular tumor antigen p53 (Homo sapiens), sequence (P04637 whole entry, looked up): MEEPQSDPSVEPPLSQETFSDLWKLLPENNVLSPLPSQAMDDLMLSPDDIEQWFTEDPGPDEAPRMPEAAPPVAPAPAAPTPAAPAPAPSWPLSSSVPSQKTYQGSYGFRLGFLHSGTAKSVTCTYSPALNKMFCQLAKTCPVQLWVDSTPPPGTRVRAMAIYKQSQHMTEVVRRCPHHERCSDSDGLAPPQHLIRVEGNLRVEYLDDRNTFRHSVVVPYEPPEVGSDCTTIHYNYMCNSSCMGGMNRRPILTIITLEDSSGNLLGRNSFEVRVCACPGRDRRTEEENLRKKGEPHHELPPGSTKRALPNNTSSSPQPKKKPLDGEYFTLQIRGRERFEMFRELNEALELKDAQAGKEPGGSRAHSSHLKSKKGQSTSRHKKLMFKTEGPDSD

Consider `O=[N+]([O-])c1c(Cl)c(Cl)c(Cl)c(Cl)c1Cl`, for which the outcome in [1] is “inactive”; in assay [2], “inactive”; in [3], “inactive”; in assay [4], “inactive”; with TIMP1, TIMP1 (gene 7076), “inactive”; in [5], “inactive”. For the same compound, the compound was classed as inactive in assay [6], in assay [7], in assay [9], in assay [10], in [11] and in assay [12]. Further, the compound was classed as inactive in assay [13], in assay [14], in assay [15], in assay [16], in assay [17] and in [18]. Further, the AC50 in [8] is 17.2 µM (active).
On to `COP(=S)(OC)Oc1ccc(SC)c(C)c1`, for which the outcome in assay [1] was “inactive”; in assay [2], “inactive”; in assay [3], “inactive”; in [4] it was “inactive”; in the assay with TIMP1, TIMP1 (gene 7076), “inactive”; in assay [5] it was “inactive”. Also, the outcome in [6], in assay [7], in assay [10], in assay [11], in [19] and in [12] was inactive. Further, the compound was classed as inactive in assay [13], in [14], in [15], in assay [16], in [17] and in [18]. Also, the concentration at half-maximal activity (AC50) in [8] is 25.2 µM (active).
For `C[C@H]1[C@H](c2ccc(Cl)cc2)SC(=O)N1C(=O)NC1CCCCC1`, the AC50 in [1] is 60.7 µM (active); in assay [2] it was 93.4 µM (active); in assay [3], 69.5 µM (active); in [4], 50 µM (active); in assay [6], 90.2 µM (active); in [7] it was 82.3 µM (active). The concentration at half-maximal activity (AC50) in [8] was 88.6 µM (active); in assay [9], 78.8 µM (active). Moreover, the outcome is “inactive” with TIMP1, TIMP1 (gene 7076); “inactive” in assay [5]; “inactive” in assay [10]; “inactive” in [11]; “inactive” in assay [12]; “inactive” in assay [13]. Besides, the result in [14], in assay [16] and in assay [17] was inactive.
